The values below come from PubChem BioAssay AID2330 (Broad Institute, 2010).

The whole screen tested about 37,000 compounds, of which about 2,800 (7.6%) were called active. Not shown: some 1% with an inconclusive outcome. Only a selection was taken, and actives are over-represented in it overall. Unmarked numbers belong to inactive results. No stated cut-off is given here; in the data, active means inhibition above about 80%; inconclusive means no clear call, values can overlap the other calls; inactive means below that.

A short description of the test: NOMO-1 AML cell viability reduction, primary screen, STK33 inhibitor project, CellTiter-Glo luminescence (AID 2330). As to conditions: NOMO-1 AML viability, 72 h, active compounds read high, concentration not given here. On the technique in general: Cellular ATP, detected with luciferase, serves as a proxy for viable cell number.
A word on the inhibition: it is the change of the read-out against control, counted positive when it falls. As to `C[C@@H]1CN([C@H](C)CO)C(=O)c2cccc(NC(=O)Nc3cccc4ccccc34)c2O[C@@H]1CN(C)C(=O)Nc1cccc2ccccc12`, the inhibition was 10.3%.

In the case of `C[C@@H]1CN([C@H](C)CO)C(=O)c2cccc(NC(=O)CCCCCC(=O)Nc3ccccc3N)c2O[C@H]1CN(C)CC1CCCCC1`, the inhibition is 139% (active).

`Cc1c(CCC(=O)O)c(=O)oc2cc(OCc3ccc(Br)cc3)ccc12`: the inhibition was 19.3%.

Consider `COc1ccc(-c2nnc(SCC(=O)O)n2-c2ccccc2)cc1OC`, for which the inhibition was -16.5%.

For the compound `O=C(Oc1ccccc1)c1cccc(COC(=O)c2cc3ccccc3oc2=O)c1`, the inhibition is 5.03%.

Consider `C[C@@H]1CN([C@H](C)CO)C(=O)c2cccc(NC(=O)c3nc4ccccc4s3)c2O[C@@H]1CN(C)C`, for which the inhibition is 6.43%.

`C[C@H](CO)N1C[C@H](C)[C@@H](CN(C)S(=O)(=O)c2ccc(F)cc2)Oc2c(NC(=O)Nc3ccccc3)cccc2C1=O`: the inhibition is 8.66%.

Regarding `COc1ccc(NC(=O)CSc2nnc(-c3ccc(Br)cc3)n2C)cc1`, the inhibition was 16.2%.

`C[C@@H]1CN([C@@H](C)CO)C(=O)Cc2cc(NC(=O)Nc3ccc4c(c3)OCO4)ccc2O[C@@H]1CN(C)CC1CCCCC1`: the inhibition was 88.2% (active).

Regarding `C[C@H](CO)N1C[C@H](C)[C@@H](CN(C)Cc2ccc3c(c2)OCO3)Oc2c(NC(=O)C3CCOCC3)cccc2C1=O`, the inhibition was 20.1%.

As to `C[C@H]1CN([C@@H](C)CO)C(=O)Cc2cc(NC(=O)CCCN(C)C)ccc2O[C@@H]1CN(C)Cc1ccc(-c2ccccc2)cc1`, the inhibition is 24.3%.

On to `C[C@H](CO)N1C[C@H](C)[C@H](CN(C)Cc2ccc(C(F)(F)F)cc2)Oc2ccc(NS(=O)(=O)c3ccc(Cl)cc3)cc2C1=O`, for which the inhibition was 58.5%.

As to `C[C@@H]1CN([C@@H](C)CO)C(=O)Cc2cc(NC(=O)C3CCCCC3)ccc2O[C@@H]1CN(C)C(=O)Nc1ccc(C(F)(F)F)cc1`, the inhibition is 37.5%.

`N#Cc1c(SCC(=O)Nc2ccc(F)cc2Cl)nc2c(c1C(F)(F)F)CCCCC2`: the inhibition was 24.5%.

Regarding `C[C@@H]1CN([C@H](C)CO)C(=O)Cc2cc(NC(=O)Cc3cn(C)c4ccccc34)ccc2O[C@@H]1CN(C)Cc1ccc(C(F)(F)F)cc1`, the inhibition is 112% (active).

For the compound `C[C@@H]1CN([C@H](C)CO)C(=O)Cc2cc(NC(=O)Nc3ccc(F)cc3)ccc2O[C@@H]1CN(C)Cc1ccc2c(c1)OCO2`, the inhibition is 31%.

As for `COc1ccc(-c2nnc(SCC(=O)Nc3cccc(SC)c3)n2C)cc1`, the inhibition is -20%.

With `Cc1ccc(Cl)cc1NC(=O)CN(c1cccc(Cl)c1C)S(C)(=O)=O`, the inhibition was 47.6%.

Take `C[C@@H]1CN([C@H](C)CO)C(=O)Cc2cc(NC(=O)Nc3ccc(F)cc3)ccc2O[C@@H]1CN(C)C(=O)Nc1ccc2c(c1)OCO2`: the inhibition is 10.5%.

`CCN1CCN(S(=O)(=O)c2cc(OCC(N)=O)c(C)cc2Cl)CC1`: the inhibition was 12.8%.

`Cc1ccc(S(=O)(=O)Nc2ccc3c(c2)C(=O)N([C@H](C)CO)C[C@H](C)[C@H](CN(C)Cc2ccc(C(=O)Nc4ccccc4N)cc2)OCCCC[C@@H](C)O3)cc1`: the inhibition is 127% (active).

In the case of `CCCn1c2ccccc2c2nnc(SCC(=O)Nc3cccc4ccccc34)nc21`, the inhibition is 9.77%.

Regarding `Cc1ccc(S(=O)(=O)Nc2ccc3c(c2)CC(=O)N([C@@H](C)CO)C[C@H](C)[C@H](CN(C)Cc2ccc(C(=O)Nc4ccccc4N)cc2)O3)cc1`, the inhibition is 139% (active).

Consider `COc1ccc(S(=O)(=O)Nc2ccc3c(c2)C(=O)N([C@@H](C)CO)C[C@H](C)[C@@H](CN(C)Cc2ccc(C(F)(F)F)cc2)O3)cc1`, for which the inhibition is 33.8%.

`COc1ccccc1NC(=O)c1ccc(OCC(=O)Nc2ccccc2F)cc1`: the inhibition is 2.43%.

On to `COc1cc2c(cc1NC(=O)CN(C)S(=O)(=O)c1ccc(Br)cc1)oc1ccccc12`, for which the inhibition is -7.24%.

For `C[C@H](CO)N1C[C@H](C)[C@H](CN(C)S(C)(=O)=O)Oc2c(NC(=O)c3ccc(-c4nccs4)cc3)cccc2C1=O`, the inhibition is 1.84%.

Consider `Cc1cc(C)c(OCC(=O)Nc2cccnc2)c(Br)c1`, for which the inhibition was 5.52%.

Turning to `C[C@H](CO)N1C[C@H](C)[C@@H](CN(C)Cc2ccccc2)Oc2c(NC(=O)CCCCCC(=O)Nc3ccccc3N)cccc2C1=O`, the inhibition was 126% (active).

As for `CCC(=O)O[C@]1(C(=O)CCl)[C@@H](C)CC2C3CCC4=CC(=O)C=C[C@]4(C)[C@@]3(F)[C@@H](O)C[C@@]21C` (stereo not given in full), the inhibition is 7.72%.

For the compound `COc1ccc(NC(=O)N(C)C[C@@H]2Oc3ccc(NC(=O)CCCN(C)C)cc3CC(=O)N([C@H](C)CO)C[C@H]2C)cc1`, the inhibition was -16.5%.

On to `CC(=O)c1cccc(NC(=O)CN(c2ccc(F)c(Cl)c2)S(C)(=O)=O)c1`, for which the inhibition was 13.8%.

On to `Cc1noc(C)c1NC(=O)N(C)C[C@@H]1Oc2ccc(NC(=O)Nc3ccc(C(F)(F)F)cc3)cc2C(=O)N([C@H](C)CO)C[C@@H]1C`, for which the inhibition was 7.38%.

In the case of `C[C@H]1CN([C@@H](C)CO)C(=O)c2cccc(NC(=O)C3CCCCC3)c2O[C@H]1CN(C)C(=O)NC1CCCCC1`, the inhibition is -16%.

Take `C[C@H](CO)N1C[C@H](C)[C@@H](CN(C)Cc2ccc3c(c2)OCO3)Oc2ccc(NC(=O)Nc3ccc(F)cc3)cc2C1=O`: the inhibition is -1.77%.

Take `C[C@@H]1CN([C@H](C)CO)C(=O)Cc2cc(NC(=O)Cc3ccccc3)ccc2O[C@H]1CN(C)Cc1ccc(Oc2ccccc2)cc1`: the inhibition is 13.7%.

In the case of `C[C@@H]1CN([C@H](C)CO)C(=O)Cc2cc(NS(C)(=O)=O)ccc2O[C@@H]1CN(C)C(=O)Nc1ccc2c(c1)OCO2`, the inhibition was -3.88%.

In the case of `COc1ccc(NC(=O)N(C)C[C@@H]2Oc3c(NC(=O)NC4CCCCC4)cccc3C(=O)N([C@H](C)CO)C[C@H]2C)cc1`, the inhibition was -1.16%.

On to `C[C@@H]1CN([C@H](C)CO)C(=O)c2cccc(NS(=O)(=O)c3ccc(F)cc3)c2O[C@@H]1CN(C)C(=O)Nc1ccc(C(F)(F)F)cc1`, for which the inhibition is 101% (active).

Turning to `CCCCCCc1ccc(O)cc1O`, the inhibition was 108% (active).

For the compound `Cc1cccc(C)c1NC(=O)C(C)N(c1ccc(Cl)cc1)S(C)(=O)=O` (stereo not given), the inhibition was -16.6%.

Consider `O=C1c2ccccc2C(=O)C1c1cc(=O)[nH]c2c1ccc1ccccc12`, for which the inhibition was 11.8%.

With `COCc1nc2c([nH]1)C(c1ccccc1COc1ccc(Cl)cc1)C(C#N)=C(N)O2` (stereo not given), the inhibition is 111% (active).

Regarding `COc1ccc(CNC(=O)c2c(C)oc3c2cc(OC(C)=O)c2ccccc23)cc1`, the inhibition is 43%.

In the case of `Cc1noc(C)c1S(=O)(=O)Nc1ccc2c(c1)CC(=O)N([C@@H](C)CO)C[C@@H](C)[C@@H](CN(C)C(=O)Nc1ccc(C(F)(F)F)cc1)O2`, the inhibition is 14.7%.

For `C[C@@H]1CN([C@@H](C)CO)C(=O)c2cc(NC(=O)c3ccncc3)ccc2O[C@H]1CN(C)Cc1ccc(C(=O)O)cc1`, the inhibition was 19.8%.

With `C[C@@H]1CN([C@H](C)CO)C(=O)c2cccc(NC(=O)c3cnccn3)c2O[C@@H]1CN(C)Cc1ccncc1`, the inhibition was 13.1%.

For `C[C@@H]1CN([C@@H](C)CO)C(=O)c2cccc(NC(=O)c3ccc(-c4nccs4)cc3)c2O[C@H]1CN(C)C(=O)Nc1ccccc1`, the inhibition was -9.67%.

Turning to `Cc1ccc(S(=O)(=O)N(C)C[C@@H]2Oc3c(NS(=O)(=O)c4ccc(F)cc4)cccc3C(=O)N([C@@H](C)CO)C[C@H]2C)cc1`, the inhibition was -7.97%.

In the case of `C=CC(=O)c1ccc2ccccc2c1`, the inhibition was 98.4% (active).

With `COc1ccc(CN(C)C[C@H]2Oc3ccc(NC(=O)Cc4ccccc4)cc3CC(=O)N([C@@H](C)CO)C[C@@H]2C)cc1`, the inhibition was 22.8%.

With `C[C@@H]1CN([C@H](C)CO)C(=O)c2cc(NC(=O)Nc3ccc(C(F)(F)F)cc3)ccc2O[C@H]1CN(C)C(=O)Nc1ccccc1`, the inhibition is 24.7%.

On to `C[C@H]1CN([C@@H](C)CO)C(=O)c2cccc(NS(=O)(=O)c3ccccc3)c2O[C@@H]1CN(C)S(=O)(=O)c1cn(C)cn1`, for which the inhibition was -9.26%.

With `COC(=O)c1cc(OC)c(OC)cc1NC(=O)COc1ccc(Cl)cc1`, the inhibition is 15.1%.

`C[C@H](CO)N1C[C@H](C)[C@H](CN(C)C(=O)Nc2ccccc2)Oc2c(NC(=O)Nc3ccc(C(F)(F)F)cc3)cccc2C1=O`: the inhibition is 96.2% (active).

`C[C@H]1CN([C@@H](C)CO)C(=O)c2cccc(NS(=O)(=O)c3ccc(Cl)cc3)c2O[C@@H]1CN(C)Cc1ccc(Oc2ccccc2)cc1`: the inhibition is 44.7%.

Turning to `O=C(CSc1nc(O)cc(=O)n1-c1ccccc1F)Nc1ccc(Cl)cc1Cl`, the inhibition is 9.63%.

`Cc1ccc(S(=O)(=O)Nc2ccc3c(c2)C(=O)N([C@@H](C)CO)C[C@H](C)[C@H](CN(C)C(=O)Nc2ccc(C(F)(F)F)cc2)O3)cc1`: the inhibition is 4.18%.

On to `C[C@H](CO)N1C[C@H](C)[C@H](CN(C)Cc2ccc(-c3ccccc3)cc2)Oc2ccc(NS(=O)(=O)c3ccccc3)cc2C1=O`, for which the inhibition is 93.2% (active).

`C[C@@H]1CN([C@H](C)CO)C(=O)Cc2cc(N(C)C)ccc2O[C@@H]1CN(C)Cc1ccccc1`: the inhibition was 124% (active).
